Test results reported in PubChem BioAssay (NCI).
The panel holds about 83,000 compounds, 20% with a hit somewhere; the sample as a whole holds those more often.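 Negative percent growth values reflect cell death: -40 means 40% of the cells present at the start died, and -100 means all died.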 Unmarked numbers belong to inactive results. Activity calls are given as the source filed them. How the source made its calls: active means growth percent below 10; inactive means the rest.

How the values were obtained:
Assay in all cases: NCI-60 one-dose screen, 48 h (100 = growth as untreated, 0 = no growth, -100 = all killed)
Conditions in all cases: 10 µM unless noted
[1] = test system: DU-145 prostate
[2] = test system: K-562 leukemia
[3] = test system: MALME-3M melanoma
[4] = test system: MDA-MB-231 breast
[5] = test system: RXF 393 renal
[6] = test system: SF-268 CNS
[7] = test system: SF-295 CNS
[8] = test system: SF-539 CNS
[9] = test system: UACC-257 melanoma
[10] = test system: M14 melanoma
[11] = test system: HCT-15 colon
[12] = test system: HT29 colon
[13] = test system: SNB-75 CNS
[14] = test system: SNB-19 CNS
[15] = test system: U251 CNS
[16] = test system: PC-3 prostate
[17] = test system: SK-MEL-5 melanoma
[18] = test system: UACC-62 melanoma
[19] = test system: LOX IMVI melanoma
[20] = test system: SK-MEL-28 melanoma

SMILES | growth [1] | growth [2] | growth [3] | growth [4] | growth [5] | growth [6] | growth [7] | growth [8] | growth [9] | growth [10] | growth [11] | growth [12] | growth [13] | growth [14] | growth [15] | growth [16] | growth [17] | growth [18] | growth [19] | growth [20]
C=C(C)[C@@H]1CC[C@]2(C(N)=O)CC[C@]3(C)[C@H](CC[C@@H]4[C@@]5(C)C/C(=C/c6cccnc6)[C@H](O)C(C)(C)[C@@H]5CC[C@]43C)[C@@H]12 | 38.2% [100 µM] | 5.36% [100 µM] (active) | 5.89% [100 µM] (active) | 28.9% [100 µM] | 13.4% [100 µM] | 45.6% [100 µM] | 23.9% [100 µM] | 25.1% [100 µM] | 38% [100 µM] | 33.8% [100 µM] | 18.7% [100 µM] | -20.5% [100 µM] (active) | 47.1% [100 µM] | 39% [100 µM] | 24.6% [100 µM] | 21.1% [100 µM] | -78.1% [100 µM] (active) | 24.8% [100 µM] | -35.9% [100 µM] (active) | 26.5% [100 µM]
CCNc1cc2c(cc1Br)-c1ccccc1C2=O | 97.7% | 102% | 92.8% | 73.2% | 105% | 90% | 106% | 103% | 93.4% | 107% | 77.6% | 97.4% | 78.1% | 96% | 96.3% | 81.4% | 95.2% | 86.9% | 88.1% | 114%
O=C(NNc1ccc(-c2ccccc2)nn1)c1ccc(F)cc1 | 88.9% | 98.5% | 109% | 94.5% | 82.1% | 88.8% | 95.3% | 93.4% | 108% | 99.9% | 89% | 96.1% | 79.9% | 86.5% | 95.2% | 105% | 95.3% | 95.3% | 98.9% | 110%
C[C@H]1[C@H](C)CC[C@]2(C(=O)N3CCN(C)CC3)CC[C@]3(C)C(=CC[C@@H]4[C@@]5(C)C/C(=C/c6ccco6)C(=O)C(C)(C)[C@@H]5CC[C@]43C)[C@H]12 | 50.4% [100 µM] | 28.2% [100 µM] | 45.7% [100 µM] | 15.6% [100 µM] | 55.1% [100 µM] | 50.3% [100 µM] | 29.8% [100 µM] | 46.2% [100 µM] | 22.5% [100 µM] | 48.8% [100 µM] | 32.5% [100 µM] | 26.3% [100 µM] | 62.3% [100 µM] | 47.7% [100 µM] | 17.4% [100 µM] | 29.9% [100 µM] | -46.8% [100 µM] (active) | 32.8% [100 µM] | -6.24% [100 µM] (active) | 35% [100 µM]
COc1c(B(O)O)cccc1-c1nc2ccc3[nH]ncc3c2c2c1CCC2 | 63.3% | 77.9% | 98.4% | 40.7% | 4.27% (active) | 65.9% | 86.9% | 54.7% | 111% | 65% | 54.7% | 63.8% | 32.7% | 82.3% | 66.1% | 60.2% | 52.4% | 57.6% | 53.3% | 86.3%
COc1ccc(-c2nc3ccccn3c2/C=C/C(=O)c2cc(OC)c(OC)c(OC)c2)cc1OC | 12.7% | 14.6% | 45.9% | 21.4% | 27.8% | 26.2% | 4.4% (active) | -25.1% (active) | 52.8% | 13.4% | 22.1% | 16.7% | 46.1% | 29.8% | 7.81% (active) | 26.1% | -86.7% (active) | 19.9% | 4.18% (active) | 29.1%
CNC(=O)c1cc(Oc2cccc3nc(NC(=O)Nc4cc(C(F)(F)F)cc(C(F)(F)F)c4)ccc23)ccn1 | 45.4% | 71.9% | 21.3% | 23.3% | 27.5% | 36.1% | 30.3% | 38.9% | 57.7% | 35.5% | 71.1% | 16% | -23.7% (active) | 38.8% | -34.9% (active) | 52.8% | 59.9% | 41.4% | 12.7% | 33.2%
O=C(O)CC1CCCCC1c1ccccc1 (stereo not given) | 117% | 109% | 112% | 116% | 106% | 109% | 100% | 91.9% | 112% | 97.2% | 97.8% | 101% | 106% | 106% | 105% | 90% | 105% | 102% | 103% | 119%
CCN(CCO)CCC(=O)c1ccc([N+](=O)[O-])cc1 | 103% | 101% | 102% | 115% | 106% | 97% | 103% | 105% | 105% | 106% | 101% | 105% | 93.2% | 117% | 98.1% | 103% | 100% | 104% | 98.5% | 117%
CC1(C)C(=O)/C(=C\c2cccnc2)C[C@]2(C)[C@H]3CC[C@@H]4[C@H]5[C@H](C(=O)/C=C/c6cccnc6)CC[C@]5(C(=O)O)CC[C@@]4(C)[C@]3(C)CC[C@@H]12 | -80.6% [100 µM] (active) | 6.57% [100 µM] (active) | -73.8% [100 µM] (active) | -34.6% [100 µM] (active) | -61.9% [100 µM] (active) | -34.9% [100 µM] (active) | -75.8% [100 µM] (active) | -56.9% [100 µM] (active) | -52% [100 µM] (active) | -38.4% [100 µM] (active) | -74.6% [100 µM] (active) | -72% [100 µM] (active) | -96.5% [100 µM] (active) | -83.3% [100 µM] (active) | -82.3% [100 µM] (active) | -38.4% [100 µM] (active) | -73.5% [100 µM] (active) | -89.8% [100 µM] (active) | -68.9% [100 µM] (active) | -71.7% [100 µM] (active)
C=CCCCCOc1ccccc1-c1cnc(OCCCCC=C)n1C | 92.6% | 30.5% | 62.8% | 66.5% | 90.5% | 79.6% | 70.1% | 81% | 66.6% | 72.6% | 52.2% | 18.1% | 81.9% | 91.1% | 68.6% | 73.5% | 83.7% | 55.7% | 69.1% | 73.4%
COc1ccc2nc3ccccc3c(NCCNCCO)c2c1 | -31.2% (active) | 18.9% | -65.5% (active) | -18.9% (active) | -63% (active) | -27.9% (active) | -18.4% (active) | -11.1% (active) | -50% (active) | -87.3% (active) | 19.6% | -11.9% (active) | -53.2% (active) | 1.53% (active) | 6.95% (active) | 4.92% (active) | -32.9% (active) | -70.2% (active) | -52.2% (active) | -70.4% (active)
CC(=O)OC[C@]12CC[C@@H]([C@@H](C)C(N)=O)[C@@H]1[C@H]1CC[C@@H]3[C@@]4(C)CC[C@H](OC(C)=O)C(C)(C)[C@@H]4CC[C@@]3(C)[C@]1(C)CC2 | -69.9% [100 µM] (active) | 3.1% [100 µM] (active) | -89% [100 µM] (active) | -88.6% [100 µM] (active) | -64.9% [100 µM] (active) | -61% [100 µM] (active) | -50.8% [100 µM] (active) | -83.9% [100 µM] (active) | -46.2% [100 µM] (active) | -44.3% [100 µM] (active) | -44.1% [100 µM] (active) | -77.7% [100 µM] (active) | -47.8% [100 µM] (active) | -40% [100 µM] (active) | -51.4% [100 µM] (active) | -47.4% [100 µM] (active) | -71.9% [100 µM] (active) | -83% [100 µM] (active) | -85.5% [100 µM] (active) | -73.2% [100 µM] (active)
O=C1Nc2ccccc2/C1=C/C(=O)c1ccc(N2CCCCC2)cc1 | 66.8% | 68.2% | 69.8% | 82.1% | 77% | 71.7% | 103% | 79.3% | 97.7% | 107% | 79.8% | 32.8% | 91.4% | 86.5% | 52.7% | 52.7% | 93.2% | 68.6% | 43.3% | 105%
